Results from PubChem BioAssay (NCATS).

target: Glucocorticoid receptor (Homo sapiens) (UniProt P04150); experiment: GR-GFP Redistribution (AID 450); settings: U2OS GR-GFP nuclear translocation, laser cytometry, 2 h; series mostly up to 20.6 µM
Potency is read from the fitted curve at half-maximal effect.

Sequence of Glucocorticoid receptor (Homo sapiens) (P04150 whole entry, looked up): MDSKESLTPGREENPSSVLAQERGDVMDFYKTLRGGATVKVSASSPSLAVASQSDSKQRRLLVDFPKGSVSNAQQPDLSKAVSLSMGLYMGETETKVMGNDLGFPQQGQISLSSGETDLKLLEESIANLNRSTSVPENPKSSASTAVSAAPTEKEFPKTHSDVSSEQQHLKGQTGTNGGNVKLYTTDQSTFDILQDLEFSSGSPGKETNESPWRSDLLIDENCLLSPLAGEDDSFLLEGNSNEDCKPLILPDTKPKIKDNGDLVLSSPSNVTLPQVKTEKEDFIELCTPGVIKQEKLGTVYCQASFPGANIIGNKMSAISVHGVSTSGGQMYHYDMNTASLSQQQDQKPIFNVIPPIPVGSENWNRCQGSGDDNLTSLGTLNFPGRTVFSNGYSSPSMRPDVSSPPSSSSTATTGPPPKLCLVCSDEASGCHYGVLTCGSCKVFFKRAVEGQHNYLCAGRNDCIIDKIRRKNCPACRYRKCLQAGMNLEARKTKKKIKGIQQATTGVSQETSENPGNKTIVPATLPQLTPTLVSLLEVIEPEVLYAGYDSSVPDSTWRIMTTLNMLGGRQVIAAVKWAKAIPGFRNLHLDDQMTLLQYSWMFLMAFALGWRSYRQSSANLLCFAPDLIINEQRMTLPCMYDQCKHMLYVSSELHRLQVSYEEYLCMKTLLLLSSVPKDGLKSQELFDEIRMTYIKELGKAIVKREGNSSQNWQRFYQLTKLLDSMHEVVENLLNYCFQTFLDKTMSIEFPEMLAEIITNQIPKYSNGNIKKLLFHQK

Potency, inactive:
Oc1ccc(Br)cc1-c1cc(-c2ccccc2F)[nH]n1 > 20.6 µM
CCN1CC2=C(OC(N)=C(C#N)C2c2ccccc2)/C(=C\c2ccccc2)C1 (centres undefined) > 20.6 µM
CCCc1nc(NC2CCCCC2)c(C#N)c2c1COC(C)(C)C2 > 20.6 µM
N#Cc1c(N2CCOCC2)nc(N2CCCCC2)c2c1CCN(C1CCCCC1)C2 > 20.6 µM
CN(C)C(=O)COn1c(SCC(=O)N(C)C)nc2ccccc2c1=O > 20.6 µM
Cc1ccc(CNc2oc(COc3ccccc3Cl)nc2C#N)cc1 > 20.6 µM
CCCSc1nnc2n(-c3ccccc3OC)c(=O)c3c4c(sc3n12)CCC4 > 20.6 µM
COc1ccccc1N1CCN(CCCCOc2ccc(F)cc2)CC1 > 20.6 µM
CCOC(=O)c1[nH]c2ccccc2c1N=C(C)N(CC)CC > 20.6 µM
Nc1nnnn1/N=C/c1ccco1 > 20.6 µM
COC(=O)c1cc(=O)n2c(-c3ccc(OC)cc3)csc2n1 > 20.6 µM
O=C(NCCN1CCCCC1)/C(=N\O)c1ccccc1 > 20.6 µM
CC(C)c1nc2sc3c(c2c(=O)o1)CCCC3 > 20.6 µM
Cc1cc(=O)oc2c(CN3CCC(C)CC3)c(O)c(Cl)cc12 > 20.6 µM
Nc1c2c(nc3ccccc13)N(C1CCCCC1)CC2 > 20.6 µM
CCN(CC)CCNc1nc(-c2ccco2)c2c(c1C#N)CC(C)(C)OC2 > 20.6 µM
CC(C)(C)OC(=O)NCCC(=O)Oc1ccc2ccc(=O)oc2c1 > 20.6 µM
Cc1nn(CC(=O)NCCN2CCOCC2)c(=O)c2ccccc12 > 20.6 µM
CCCSc1nc(N2CCCC2)c2c(c1C#N)CC(C)(C)OC2 > 20.6 µM
CCC(C)Nc1nc(-c2cccc(OC)c2O)nc2ccccc12 (centres undefined) > 20.6 µM
Cc1ccc(N2C(=O)CC(N(O)C3CC(=O)N(c4ccc(C)cc4)C3=O)C2=O)cc1 (centres undefined) > 20.6 µM
COc1ccc(C2C(C#N)=C(SC)NC3=C2C(=O)CC(C)(C)C3)cc1 (centres undefined) > 20.6 µM
CN(C)CCCN1C(=O)C(=O)/C(=C(/O)c2ccccc2)C1c1ccccn1 (centres undefined) > 20.6 µM
Cc1c(C)c2cc(Cl)c(O)c(CN3CCCCC3)c2oc1=O > 20.6 µM
CCCSc1nnc2n(C)c(=O)c3c4c(sc3n12)CCC4 > 20.6 µM
Fc1ccc(-c2cnc[nH]2)cc1 > 20.6 µM
CCCc1cc(C(=O)Cc2ccc(F)cc2)c(O)cc1O > 20.6 µM
CCc1nnc(NC(=O)CSc2nc(C)c3c(c2C#N)CCCC3)s1 > 20.6 µM
CC(C)Cc1nc(N2CCCCC2)c(C#N)c2c1CCC2 > 20.6 µM
Cc1ccc(C)c(OCc2nnc(NC(=O)c3ccco3)s2)c1 > 20.6 µM
O=C(c1cccs1)N1CCC(N2CCN(c3ccccc3)CC2)CC1 > 20.6 µM
COc1cccc(NC(=O)C2CC(=O)n3cnnc3S2)c1 (centres undefined) > 20.6 µM
O=C(Nc1nc(NC(=O)c2ccco2)n(-c2ccccc2)n1)c1ccccc1 > 20.6 µM
Cc1cccc(N(Cc2cc3ccccc3[nH]c2=O)C(=O)c2ccco2)c1C > 20.6 µM
Cc1cccn2c(=O)c3cc(C(N)=S)c(=N)n(CCCOC(C)C)c3nc12 > 20.6 µM
COCCCNC(=O)c1c(N)n(/N=C/c2cccnc2)c2nc3ccccc3nc12 > 20.6 µM
CCCCOc1ccc(C(=O)OC2CC(C)N(C)CC2C)cc1 (centres undefined) > 20.6 µM
COc1ccc2c(c1OC)C(=O)N1c3ccccc3C(=O)N(c3ccccc3F)C21 (centres undefined) > 20.6 µM
C=CCn1c(=S)[nH]c2nc3c(cc2c1=O)CCCC3 > 20.6 µM
